According to PubChem BioAssay AID1159580 (chemical genetic matrix, 2015):
Values joined by “and” are separate entries in the source; they are usually repeats but may differ in a detail not shown here. Identical values can stand only once. Screen size: about 5,500 compounds; about 2,000 (36%) were called active. Roughly 18% stayed inconclusive and do not appear here. Cut-off read from the data, not from the text of the source: active = normalized growth mostly below about 0.91 (no sharp cut-off); inconclusive = no clear call, values can overlap the other calls; inactive = mostly above about 0.92. This is one part of the list.

Experiment: chemical genetic growth profiling, strain panel (AID 1159580);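 note: tested at 20 µM; growth read once vehicle control cultures reached saturation at 30 °C; 1 = growth at the plate median or of vehicle wells; lower values mean less growth of the strain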
Conditions: S. cerevisiae deletion strains, growth OD

Measured: normalized growth

CC(=O)Oc1ccc2c(c1OC(C)=O)OCC1(O)Cc3c(cc(OC(C)=O)c(OC(C)=O)c3OC(C)=O)C21 (configuration not stated)
inactive: locus YAL013W, strain DEP1, stronger effect = lower value 1.02 | locus YAL021C, strain ccr4, stronger effect = lower value 0.948 | locus YAL026C, strain drs2, stronger effect = lower value 1.03 | locus YAL030W, strain snc1, stronger effect = lower value 1.01 | locus YBL061C, strain skt5, stronger effect = lower value 1.01 | locus YBR009C, strain hhf1, stronger effect = lower value 1.01 | locus YBR021W, strain FUR4, stronger effect = lower value 1.02 | locus YBR023C, strain chs3, stronger effect = lower value 0.988 | locus YBR171W, strain sec66, stronger effect = lower value 1.02 | locus YBR229C, strain ROT2, stronger effect = lower value 1.01 | locus YBR231C, strain swc5, stronger effect = lower value 0.975 | locus YBR279W, strain paf1, stronger effect = lower value 0.99 | locus YCL011C, strain gbp2, stronger effect = lower value 0.997 | locus YCL016C, strain dcc1, stronger effect = lower value 0.982 | locus YCL029C, strain bik1, stronger effect = lower value 0.978 | locus YCL061C, strain MRC1, stronger effect = lower value 1 | locus YCL069W, strain vba3, stronger effect = lower value 1.03 | locus YCR088W, strain abp1, stronger effect = lower value 1.02 | locus YDL005C, strain med2, stronger effect = lower value 1.01 | locus YDL035C, strain GPR1, stronger effect = lower value 1.01 | locus YDL040C, strain nat1, stronger effect = lower value 1.01 | locus YDL074C, strain BRE1, stronger effect = lower value 0.973 | locus YDL101C, strain DUN1, stronger effect = lower value 0.943 | locus YDL134C, strain PPH21, stronger effect = lower value 0.997 | locus YDL185W, strain tfp1, stronger effect = lower value 0.955 | locus YDL192W, strain arf1, stronger effect = lower value 1.01 | locus YDR001C, strain nth1, stronger effect = lower value 1.02 | locus YDR069C, strain doa4, stronger effect = lower value 0.969 | locus YDR101C, strain arx1, stronger effect = lower value 1.04 | locus YDR137W, strain rgp1, stronger effect = lower value 1 | locus YDR159W, strain sac3, stronger effect = lower value 1.06 | locus YDR162C, strain NBP2, stronger effect = lower value 0.948 | locus YDR195W, strain ref2 1.01 | locus YDR297W, strain sur2, stronger effect = lower value 1 | locus YDR318W, strain mcm21, stronger effect = lower value 1.02 | locus YDR334W, strain swr1, stronger effect = lower value 1.02 | locus YDR335W, strain msn5, stronger effect = lower value 0.998 | locus YDR388W, stronger effect = lower value 0.996 | locus YDR392W, strain spt3, stronger effect = lower value 0.923 | locus YDR502C, strain sam2, stronger effect = lower value 1 | locus YEL003W, strain gim4, stronger effect = lower value 1 | locus YEL037C, strain rad23, stronger effect = lower value 1.01 | locus YEL061C, strain CIN8 (second series), stronger effect = lower value 1.01 | locus YER015W, strain faa2, stronger effect = lower value 0.974 | locus YER016W, strain bim1, stronger effect = lower value 1.02 | locus YER110C, stronger effect = lower value 0.991 | locus YER111C, strain swi4, stronger effect = lower value 0.999 | locus YER155C, strain BEM2 (second series), stronger effect = lower value 1.02 | locus YER155C, strain BEM2, stronger effect = lower value 1.02 | locus YER167W, strain BCK2, stronger effect = lower value 1.01 | locus YFR010W, strain ubp6, stronger effect = lower value 1.02 | locus YGL078C, strain dbp3, stronger effect = lower value 0.983 | locus YGL086W, strain mad1, stronger effect = lower value 0.986 | locus YGL167C, strain pmr1, stronger effect = lower value 0.995 | locus YGL173C, strain kem1, stronger effect = lower value 1.02 | locus YGL227W, strain vid30, stronger effect = lower value 1.02 | locus YGL240W, strain doc1, stronger effect = lower value 1.07 | locus YGL248W, strain PDE1, stronger effect = lower value 0.965 | locus YGL253W, strain hxk2, stronger effect = lower value 1.04 | locus YGR135W, strain pre9, stronger effect = lower value 0.949 | locus YGR229C, strain SMI1, stronger effect = lower value 1.07 | locus YGR252W, strain gcn5, stronger effect = lower value 1.11 | locus YHR013C, strain ard1, stronger effect = lower value 0.981 | locus YHR027C, strain rpn1, stronger effect = lower value 1 | locus YHR030C, strain SLT2, stronger effect = lower value 1.01 and 1.06 | locus YHR079C, strain IRE1 (second series), stronger effect = lower value 0.987 | locus YHR079C, strain IRE1, stronger effect = lower value 1.08 | locus YHR094C, strain hxt1, stronger effect = lower value 1 | locus YHR129C, strain ARP1, stronger effect = lower value 1.01 | locus YHR142W, strain chs7, stronger effect = lower value 1 | locus YHR200W, strain rpn10, stronger effect = lower value 0.983 | locus YIL066C, strain RNR3, stronger effect = lower value 0.97 | locus YIL073C, strain SPO22, stronger effect = lower value 0.794 | locus YIL125W, strain kgd1, stronger effect = lower value 0.993 | locus YIR030C, strain dcg1, stronger effect = lower value 0.986 | locus YJL092W, strain hpr5, stronger effect = lower value 1.01 | locus YJL095W, strain BCK1 (second series), stronger effect = lower value 1 | locus YJL095W, strain BCK1, stronger effect = lower value 0.947 and 1.06 | locus YJL115W, strain asf1, stronger effect = lower value 1.01 | locus YJL129C, strain trk1, stronger effect = lower value 1.03 | locus YJL134W, strain LCB3, stronger effect = lower value 1 | locus YJL154C, strain vps35, stronger effect = lower value 1.01 | locus YJL164C, strain tpk1, stronger effect = lower value 0.98 | locus YJL166W, strain qcr8, stronger effect = lower value 1.01 | locus YJL168C, strain set2, stronger effect = lower value 0.997 | locus YJL187C, strain SWE1 (second series), stronger effect = lower value 0.873 | locus YJL187C, strain SWE1, stronger effect = lower value 0.988 | locus YJR066W, strain TOR1, stronger effect = lower value 1.04 | locus YKL009W, strain mrt4, stronger effect = lower value 0.973 | locus YKL068W, stronger effect = lower value 0.994 | locus YKL085W, strain MDH1 (second series), stronger effect = lower value 0.976 | locus YKL085W, strain MDH1, stronger effect = lower value 0.976 | locus YKL160W, strain elf1, stronger effect = lower value 0.983 | locus YKL190W, strain CNB1, stronger effect = lower value 0.987 | locus YKR001C, strain vps1, stronger effect = lower value 1.04 | locus YKR026C, strain gcn3, stronger effect = lower value 1.02 | locus YKR091W, strain srl3, stronger effect = lower value 1.01 | locus YLL001W, strain dnm1, stronger effect = lower value 0.978 | locus YLL026W, stronger effect = lower value 1.01 | locus YLL041C, strain sdh2, stronger effect = lower value 1.02 | locus YLR027C, strain aat2, stronger effect = lower value 1.01 | locus YLR039C, strain RIC1, stronger effect = lower value 1.06 | locus YLR058C, strain SHM2, stronger effect = lower value 0.898 | locus YLR102C, strain apc9, stronger effect = lower value 0.981 | locus YLR113W, strain HOG1, stronger effect = lower value 1.04 | locus YLR221C, strain rsa3, stronger effect = lower value 1.03 | locus YLR258W, strain gsy2, stronger effect = lower value 1 | locus YLR262C, strain YPT6 (second series), stronger effect = lower value 1 | locus YLR268W, strain sec22, stronger effect = lower value 1.01 | locus YLR320W, strain mms22, stronger effect = lower value 1.03 | locus YLR330W, strain CHS5, stronger effect = lower value 1.02 | locus YLR342W, strain FKS1, stronger effect = lower value 1 | locus YLR357W, strain rsc2, stronger effect = lower value 1 | locus YLR370C, strain arc18, stronger effect = lower value 1.01 | locus YLR371W, strain rom2, stronger effect = lower value 0.997 | locus YLR384C, strain iki3, stronger effect = lower value 1.01 | locus YLR418C, strain cdc73, stronger effect = lower value 1.02 | locus YML016C, strain PPZ1, stronger effect = lower value 0.972 | locus YML032C, strain rad52, stronger effect = lower value 1 | locus YML120C, strain ndi1, stronger effect = lower value 0.983 | locus YML124C, strain tub3, stronger effect = lower value 0.988 | locus YMR058W, strain fet3, stronger effect = lower value 1.02 | locus YMR078C, strain ctf18, stronger effect = lower value 0.994 | locus YMR125W, strain sto1, stronger effect = lower value 0.989 | locus YMR129W, stronger effect = lower value 1.01 | locus YMR205C, strain PFK2, stronger effect = lower value 0.974 | locus YMR223W, strain ubp8, stronger effect = lower value 0.995 | locus YMR231W, strain pep5, stronger effect = lower value 1.01 | locus YMR263W, strain SAP30, stronger effect = lower value 1.01 | locus YMR307W, strain GAS1, stronger effect = lower value 1.06 | locus YNL067W, strain RPL9B, stronger effect = lower value 1.02 | locus YNL071W, strain lat1, stronger effect = lower value 1 | locus YNL183C, strain NPR1, stronger effect = lower value 1.03 | locus YNL209W, strain ssb2, stronger effect = lower value 0.973 | locus YNL233W, strain BNI4, stronger effect = lower value 1 | locus YNL248C, strain rpa49, stronger effect = lower value 1.04 | locus YNL250W, strain rad50, stronger effect = lower value 0.925 | locus YNL271C, strain bni1, stronger effect = lower value 0.976 | locus YNL298W, strain CLA4, stronger effect = lower value 1.01 | locus YNL307C, strain MCK1, stronger effect = lower value 0.998 | locus YNL322C, strain KRE1 (second series), stronger effect = lower value 1 | locus YNR049C, strain mso1, stronger effect = lower value 1.03 | locus YNR052C, strain pop2, stronger effect = lower value 0.988 | locus YOL006C, strain TOP1, stronger effect = lower value 0.743 | locus YOL012C, strain htz1 0.406 | locus YOL147C, strain pex11, stronger effect = lower value 0.999 | locus YOR001W, strain rrp6, stronger effect = lower value 1.06 | locus YOR061W, strain CKA2, stronger effect = lower value 0.981 | locus YOR069W, strain VPS5, stronger effect = lower value 1 | locus YOR070C, strain gyp1, stronger effect = lower value 1.01 | locus YOR080W, strain dia2, stronger effect = lower value 1 | locus YOR083W, strain WHI5, stronger effect = lower value 0.984 | locus YOR106W, strain vam3, stronger effect = lower value 0.955 | locus YOR136W, strain idh2, stronger effect = lower value 1.02 | locus YOR144C, strain elg1, stronger effect = lower value 1 | locus YOR184W, strain ser1, stronger effect = lower value 1.1 | locus YOR231W, strain MKK1, stronger effect = lower value 1.08 | locus YOR265W, strain rbl2, stronger effect = lower value 1.03 | locus YOR270C, strain vph1, stronger effect = lower value 1.07 | locus YOR290C, strain snf2, stronger effect = lower value 0.988 | locus YOR316C, strain cot1, stronger effect = lower value 0.987 | locus YPL051W, strain arl3, stronger effect = lower value 0.969 | locus YPL078C, strain atp4, stronger effect = lower value 0.991 | locus YPL106C, strain sse1, stronger effect = lower value 0.949 | locus YPL240C, strain hsp82, stronger effect = lower value 1.01 | locus YPL241C, strain CIN2, stronger effect = lower value 0.996 | locus YPL256C, strain CLN2, stronger effect = lower value 1.05 | locus YPR119W, strain clb2, stronger effect = lower value 0.996 | locus YPR141C, strain kar3, stronger effect = lower value 0.989 | locus YPR163C, strain tif3, stronger effect = lower value 1.01 | locus YPR167C, strain met16, stronger effect = lower value 1.01 | strain wtn01, stronger effect = lower value 0.992
